High-throughput results (PubChem)
TIM10 inh: inhibits growth of TIM10 yeast strain. S. cerevisiae TIM10 strain growth, BacTiter-Glo luminescence, 24 h. inhibition, % at 10 µM. 1.4% of 330,000 active. AID 463195;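 active means inhibition of 40% or more at the single tested concentration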;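 further: wild-type TIM10 isogenic control strain grown at permissive 25 °C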
PfHsp90 yeast 2: growth inhibition of yeast expressing Plasmodium Hsp90; S. cerevisiae expressing PfHsp90, BacTiter-Glo ATP, 48 h; yeast lacking PDR1 and PDR3 efflux regulators; inhibition, % at 9.4 µM; 0.32% of 310,000 active; AID 504621;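 active means every replicate shows inhibition above about 80%, whatever the replicate mean, limit read from the data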
Beta2AR agonist: activates human beta-2 adrenergic receptor causing internalization; Am2.2-beta2AR cells, FAP receptor internalization, flow cytometry; P07550; response, % (test concentration not listed); 0.43% of 340,000 active; AID 504454;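 active means response above a set limit, near 3 SD of response in nonfluorescent compounds, cut at about 42% in these data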
Target sequence (P07550 whole entry, looked up): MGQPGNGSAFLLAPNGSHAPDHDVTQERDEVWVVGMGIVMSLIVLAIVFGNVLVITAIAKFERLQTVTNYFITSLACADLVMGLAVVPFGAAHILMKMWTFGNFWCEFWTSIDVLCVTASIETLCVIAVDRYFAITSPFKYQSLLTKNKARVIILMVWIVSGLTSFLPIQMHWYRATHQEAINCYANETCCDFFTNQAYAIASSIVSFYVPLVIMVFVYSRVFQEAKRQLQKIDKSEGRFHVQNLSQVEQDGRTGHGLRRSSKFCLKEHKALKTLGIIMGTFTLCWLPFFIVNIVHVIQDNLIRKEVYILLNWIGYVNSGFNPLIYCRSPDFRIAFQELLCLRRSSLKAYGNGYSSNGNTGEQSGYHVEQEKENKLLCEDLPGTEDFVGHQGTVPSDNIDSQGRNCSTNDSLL
tim10-1 inh: inhibits growth of tim10-1 mutant yeast | S. cerevisiae tim10-1 ts strain growth, BacTiter-Glo, 24 h | inhibition, % at 20 µM | 2.2% of 330,000 active | AID 463190;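 active means inhibition of at least 40%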;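 further: mutant grown at 25 °C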
tim23-1 inh: tim23-1 yeast growth inhibition; inhibition, % at 20 µM; S. cerevisiae tim23-1 growth, BacTiter-Glo luminescence, 24 h; 1.3% of 330,000 active; AID 463212;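 active means growth inhibition of the mutant yeast at or above 50%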;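 further: temperature-sensitive mutant grown at 25 °C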
tim10-1 conf: tim10-1 yeast growth inhibition, confirmed; shares compounds with tim10-1 inh; S. cerevisiae tim10-1 ts strain growth, BacTiter-Glo, 24 h; inhibition, % at 20 µM; 56% of 7,400 active;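 active means inhibition of yeast growth at or above a set limit in either of two repeat tests at 20 µM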;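 further: tim10-1 mutant grown at permissive 25 °C to find synthetic lethal compounds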
TIM10 conf: confirmation of TIM10 yeast growth inhibitors. shares compounds with TIM10 inh. S. cerevisiae tim10 strain growth, BacTiter-Glo luminescence, 24 h. inhibition, % at 10 µM. 63% of 4,600 active. AID 463215;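 active means inhibition of yeast growth at or above a set limit in either of two replicates at 10 µM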; further: this counterscreen used the strain with wild-type TIM10
tim23-1 confirm: confirmation of tim23-1 mutant yeast growth inhibitors. 83% of 4,400 active. AID 463218. shares compounds with tim23-1 inh. inhibition, % at 20 µM. S. cerevisiae tim23-1 growth, BacTiter-Glo luminescence, 24 h;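 active means inhibition above about 39% in either of two replicate wells at 20 µM, limit read from the data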;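 further: temperature-sensitive tim23-1 mutant grown at 25 °C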
Numbers stand for hits; 0 = inactive; - = no result shown. Rows were chosen to be rich in hits. Some 3.8% of all compounds tested hit in one or more screens of this group.

SMILES | TIM10 inh | PfHsp90 yeast 2 | Beta2AR agonist | tim10-1 inh | tim23-1 inh | tim10-1 conf | TIM10 conf | tim23-1 confirm
CCOC(=O)CSc1nc2ccccc2n2c(C)nnc12 | 0 | 0 | 0 | 0 | 0 | - | - | -
CCN1/C(=C/C=C/C=C/c2sc3ccccc3[n+]2CC)Sc2ccccc21 | 81 | - | - | 80 | 89 | 79 | 0 | 86
O=C(C[n+]1ccccc1)N/N=C/c1ccc(Br)cc1 | 0 | 0 | 0 | 0 | 0 | - | - | -
CCCCn1c(N)c(N(CC(C)C)C(=O)c2cc3ccccc3cc2OC)c(=O)[nH]c1=O | - | 0 | 0 | - | - | - | - | -
O=C1c2ccccc2C(=O)c2c1ccc(C(=O)N1CCCCC1)c2NCCO | 0 | 0 | 0 | 0 | 0 | - | - | -
O=C1c2ccccc2NC(c2ccc(-c3ccc(Br)cc3)o2)N1O (stereo unspecified) | 44.1 | 124.9 | 0 | 46.2 | 62.0 | 0 | 51.9 | 64.8
N#Cc1c([N+](=O)[O-])cc([N+](=O)[O-])cc1S(=O)(=O)Cc1ccccc1 | 53.9 | 0 | 93.7 | 62.4 | 67.1 | 61.2 | 64.3 | 87.1
S=C(NCc1ccc2[nH]c3c(c2c1)CCCC3)Nc1ccccc1 | 48.0 | 0 | 0 | 46.0 | 52.7 | 42.8 | 51.4 | 58.8
Cc1ccc(O)c(NC(=O)C2CC(c3c(F)cccc3Cl)=NO2)c1 (stereo unspecified) | 0 | 0 | 0 | 44 | 54 | 0 | - | 60
CC1CCCCC1NC(=O)/C(C#N)=C/c1ccc(OCC(N)=O)cc1 (stereo unspecified) | 45 | 0 | 0 | 48 | 55 | 33 | 0 | 50
Cc1ccc(Nc2nc(Cl)nc(N(C)C#N)n2)cc1 | 0 | 0 | 0 | 50 | 59 | 47 | - | 0
O=C(/C=C/Sc1ccccc1)c1ccc(Cl)cc1 | 0 | 0 | 0 | 51 | 59 | 47 | - | 46
Cc1cc(C)c(NS(=O)(=O)c2ccc(NC(=O)CCC(=O)O)cc2)c(C)c1 | 0 | 0 | 0 | 0 | 0 | - | - | -
CCN(CC)c1nc(OCCNC(=O)Nc2ccccc2)nc(N(CC)CC)n1 | 0 | 0 | 0 | 41.8 | 61.6 | 34.8 | - | 49.7
NNc1nc(-c2ccccc2)cc(-c2ccc(Br)cc2)n1 | 0 | 0 | 0 | 55 | 55 | 50 | - | 58
NNc1nc(-c2ccccc2)c2cc(Cl)ccc2n1 | 48 | 0 | 0 | 54 | 63 | 32 | 0 | 52
CCOc1ccc2[nH]c3nc(SCC(=O)NCC4CCCO4)nnc3c2c1 (stereo unspecified) | 0 | 0 | 0 | 0 | 0 | - | - | -
COc1ccc(-c2cc(=O)oc3cc(OC(C)C(=O)NCc4ccccn4)ccc23)cc1 (stereo unspecified) | 0 | 0 | 0 | 0 | 0 | - | - | -
COc1ccccc1N=Nc1nc(-c2ccccc2)c(-c2ccccc2)[nH]1 | - | 0 | 0 | - | - | - | - | -
COc1ccc(N=c2ssnc2Cl)cc1 | 0 | 0 | 0 | 53 | 61 | 35 | - | 80
O=S(=O)(NCc1ccccc1)c1ccc(-c2cnc(C3CC3)o2)cc1 | 0 | 0 | 0 | 0 | 0 | - | - | -
CCn1ncc([N+](=O)[O-])c1C(=O)Nc1nc2cccc(C)c2s1 | 0 | 0 | 0 | 47.1 | 51.2 | 0 | - | 50.3
O=c1[nH]cnc2c1c(-c1ccccc1)cn2-c1cccc(Cl)c1 | 0 | 0 | 0 | 46.4 | 60.1 | 36.2 | - | 38.0
Cc1cn(CC(=O)NCC(C)c2ccccc2)c(=O)[nH]c1=O (stereo unspecified) | - | 0 | 0 | - | - | - | - | -
O=C(CC1C(=O)N(c2ccccc2)C(=S)N1c1ccccc1)c1ccccc1 (stereo unspecified) | 49.1 | 0 | 0 | 46.9 | 52.2 | 41.6 | 40.4 | 52.5
SMILES | TIM10 inh | PfHsp90 yeast 2 | Beta2AR agonist | tim10-1 inh | tim23-1 inh | tim10-1 conf | TIM10 conf | tim23-1 confirm
COc1ccc(CN2c3c(Br)cccc3C(=O)CS2(=O)=O)cc1 | 0 | 0 | 0 | 42 | 72 | 41 | - | 60
CCCCc1c(C)c(C#N)c2nc3ccccc3n2c1NCCN(C)C | 51.9 | 0 | 0 | 57.2 | 65.3 | 63.0 | 37.2 | 68.8
COc1ccc(CCNC(=S)NC(=O)c2ccccc2)cc1OC | 53 | 0 | 0 | 48 | 56 | 39 | 31 | 44
O=C(Cc1ccc(Cl)cc1)OCC(=O)N1CCCCCC1 | 0 | 0 | 0 | 0 | 0 | - | - | -
Cc1c(Cc2ccccc2)c(NCCN(C)C)n2c(nc3ccccc32)c1C#N | 69.0 | 110.7 | 0 | 47.9 | 57.5 | 56.8 | 80.2 | 69.5
O=S(=O)(Nc1ccc(-c2nc3ccccc3o2)cc1)c1ccccc1 | 52.3 | 0 | 0 | 46.7 | 61.4 | 40.2 | 36.0 | 52.8
Nc1nnc(Sc2ccc(Cl)cc2[N+](=O)[O-])s1 | 0 | 0 | 0 | 0 | 0 | - | - | -
C/C(N)=C(/C#N)C(=O)COC(=O)C1CCN(S(=O)(=O)c2cccs2)CC1 | 0 | - | 0 | 0 | 0 | - | - | -
Cc1cccc(NC(=O)c2ccc(C)c(S(=O)(=O)N3CCOCC3)c2)n1 | - | 0 | 0 | - | - | - | - | -
FC(F)(F)c1nnc2ccc(N3CCCCCC3)nn12 | 0 | 0 | 0 | 41 | 50 | 0 | - | 0
C=C(C(=O)c1ccccc1)C(CC(=O)c1ccccc1)c1ccccc1 (stereo unspecified) | 58 | 0 | 0 | 59 | 56 | 51 | 0 | 56
CC1CCC/C=C/C(=O)c2c(O)cc(O)cc2CC(=O)O1 (stereo unspecified) | 40 | 0 | 0 | 54 | 53 | 49 | 51 | 54
COc1ccc2c(c1)CC/C(=C/c1ccccn1)C2=O | 56.5 | 0 | 0 | 55.2 | 58.3 | 53.7 | 59.5 | 52.1
CCCn1nnnc1NCc1ccc(C(C)C)cc1 | 0 | 0 | 0 | 0 | 0 | - | - | -
Clc1cnc(N/N=C/c2ccco2)c(Cl)c1 | 0 | 0 | 0 | 0 | 0 | - | - | -
O=C1C(c2ccc(F)cc2)N(Cc2ccc3c(c2)OCO3)C(=O)CN1C1CCCC1 (stereo unspecified) | 0 | 0 | 0 | 0 | 0 | - | - | -
CC1CCC(C(C)C)C(OC(=O)Cn2c(-c3ccccc3)[n+](C)c3ccccc32)C1 (stereo unspecified) | 0 | 0 | 0 | 0 | 0 | - | - | -
Cc1nn2c(NCc3ccccn3)cc(C(C)(C)C)nc2c1-c1ccccc1 | 56.3 | 119.8 | 0 | 61.9 | 57.5 | 36.8 | 72.2 | 61.8
CN(C)c1ccc(/C=C/c2ccc3ccccc3[n+]2C)cc1 | 80.6 | 0 | 0 | 84.5 | 75.2 | 81.4 | 0 | 76.1
Cc1cccc(C(=O)N2CCCC(N3CCN(c4ccc(F)cc4)CC3)C2)n1 (stereo unspecified) | 0 | 0 | 0 | 0 | 0 | - | - | -
O=C(O)CCC1(CCC(=O)O)CCCC(CCC(=O)O)(CCC(=O)O)C1=O | - | 0 | 0 | - | - | - | - | -
CCc1cc(Cn2nc(-c3ccccc3)cc2C(=O)NCc2cccc(Br)c2)on1 | 0 | 0 | 0 | 0 | 0 | - | - | -
